# CBFb RUNX1 block – qHTS Assay for Compounds Blocking the Interaction Between CBF-beta and RUNX1 for the Treatment of Acute Myeloid Leukemia; Runt-related transcription factor 1 (Homo sapiens) + Core-binding factor subunit beta …; AlphaScreen CBFb-His/RUNX1-biotin binding, biochemical; Potency, µM (top dose mostly 59.8 µM), usual class: inhibitors; 230,000 tested, under 10 active; AID 1477, 2009
#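 Proteins preincubated together for 20 min at RT before compound addition; 15 min later, nickel and streptavidin beads were added and left 90 min prior to AlphaScreen measurement.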
# HPGD block – qHTS Assay for Inhibitors of HPGD (15-Hydroxyprostaglandin Dehydrogenase) | 15-hydroxyprostaglandin dehydrogenase [NAD(+)] (Homo sapiens), P15428 | purified HPGD, NADH fluorescence kinetic, PGE2 substrate | 150,000 tested, 4.3% active | Potency, µM, usual class: inhibitors; active means well fitted inhibition curve with a large enough effect, not every such curve was filed as active; inconclusive means small, poorly fitted or top-dose-only effect, or another doubt; inactive means no such curve, though single readings can be large or run the other way
# Target sequence (P15428 whole entry, looked up): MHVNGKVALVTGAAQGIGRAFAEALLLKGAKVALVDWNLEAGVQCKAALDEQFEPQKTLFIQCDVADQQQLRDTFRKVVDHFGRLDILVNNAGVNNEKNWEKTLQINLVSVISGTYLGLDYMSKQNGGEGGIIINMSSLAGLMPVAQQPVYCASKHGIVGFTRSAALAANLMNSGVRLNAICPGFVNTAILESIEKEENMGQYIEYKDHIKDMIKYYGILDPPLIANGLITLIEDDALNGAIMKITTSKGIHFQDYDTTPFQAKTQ
#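 NADH formation kinetics: reaction with 30 uM PGE2 and 1 mM NAD+ (final), 20 nM enzyme, Tris-HCl pH 8 with Tween 20, after 15 min compound preincubation at room temperature. Fluorescence change, last versus first of five reads.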
# ALDH1A1 block – qHTS Assay for Inhibitors of Aldehyde Dehydrogenase 1 (ALDH1A1) | Aldehyde dehydrogenase 1A1 (Homo sapiens), P00352 | Purified ALDH1A1, NADH fluorescence, propionaldehyde substrate | Potency, µM (highest dose often 75.3 µM), actives largely listed as inhibitors | 220,000 tested, 7.3% active; active means well fitted inhibition curve with a large enough effect, not every such curve was filed as active; inconclusive means small, poorly fitted or top-dose-only effect, or another doubt; inactive means no such curve, though single readings can be large or run the other way
# JMJD2E inh – qHTS Assay for Inhibitors of Human Jumonji Domain Containing 2E (JMJD2E) | 230,000 tested, 1.6% active | JMJD2E catalytic domain, FDH-coupled NADH fluorescence (FDH is formaldehyde dehydrogenase) | AID 2147, 2009 | Potency, µM (doses to about 57.1 µM), usual class: inhibitors; active means well fitted inhibition curve with a large enough effect, not every such curve was filed as active; inconclusive means small, poorly fitted or top-dose-only effect, or another doubt; inactive means no such curve, though single readings can be large or run the other way; further: nearly all actives have a fitted effect of over 50% in size
# HTT aggregate – qHTS Multiplex Assay to Identify Dual Action Probes in a Cell Model of Huntington: Aggregate Formation (GFP); PC12 HttQ103-GFP aggregates, Acumen cytometry, 40 h; Potency, µM (top dose mostly 46.1 µM), actives largely listed as inhibitors; 220,000 tested, 1.1% active; AID 1688, 2009; further: nearly all actives have a fitted effect of over 60% in size
#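 PC12/HTTQ103-GFP, ecdysone-inducible; teb 100 nM; cpd qHTS titration; GFP aggregates read on laser cytometer, Ex 488/Em 500-530 nm.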
# HTT cytoprotect – qHTS Multiplex Assay to Identify Dual Action Probes in a Cell Model of Huntington: Cytoprotection (ATP). Potency, µM (highest dose often 56.4 µM), hits mostly activators. PC12 HTT-Q103 induced, cytoprotection, ATP luminescence, 40 h. 230,000 tested, 0.14% active; further: nearly all actives have a fitted effect of over 45% in size
#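 Cells were plated at 1500 per well in phenol red-free DMEM with 5% equine and 5% calf serum. Tebufenozide (100 nM final) and compounds were added, then ATPlite reagent, and luminescence was read.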
# Hits are given with their value; 0 = inactive; ? = inconclusive; - = no result shown; [ ] = dose if it differs, or a comment. In the library only some 9.8% were active in any assay of this set; here they are far more common. Unless noted, the call rests on the fitted dose curve; in most records, active means well fitted curve in the direction sought with a large enough effect; inconclusive means small, poorly fitted or top-dose-only effect, or another doubt; inactive means no such curve, though single readings can be large; an effect the other way counts as inactive or inconclusive.
SMILES,CBFb RUNX1 block,HPGD block,ALDH1A1 block,JMJD2E inh,HTT aggregate,HTT cytoprotect
O=C(CN1CCN(C2CCCCC2)CC1)c1ccc2cc[nH]c2c1,0,?,?,?,0,0
CCOC(=O)C(c1ccc(OC)c(OC)c1)C1c2ccccc2C=C(C)N1C(=O)OC (stereo not drawn),0[13.1 µM],0,0[13.5 µM],0[11.4 µM],-,0[10 µM]
COc1ccc(C)c(-n2c(N)cc(=O)n(Cc3ccccc3)c2=O)c1,0,-,-,0,0[9.22 µM],0[10 µM]
O=c1[nH]c(-c2ccncc2)nc2ccccc12,0,7.1µM,7.9µM,0,0,0[10 µM]
Cc1cccc2c1N(CCOc1ccc(C(C)(C)C)cc1)C(=O)C2=O,0,0,0.5µM,0,0,0[10 µM]
Nc1ncnc2c1ncn2[C@@H]1O[C@H](C(=O)NC2CC2)[C@@H](O)[C@H]1O,0,-,0,-,-,0
C/C(=N/NC(=O)c1ccncc1)C1=C(O)CC(C)(C)CC1=O,0,-,0,14µM,0,?
Cc1ccccc1S(=O)(=O)N(CC(O)CN1C(=O)NC(C)(C)C1=O)c1ccccc1 (stereo not drawn),0,-,-,0,0[9.22 µM],0[10 µM]
O=C(COc1cccc(Br)c1)N/N=C1\CCSC1,0,-,4.5µM,0,0,0[10 µM]
COn1c(SC(C)C)nc2ccccc2c1=O,0,0,0,0,0,0
O=C(CCCNS(=O)(=O)c1ccccc1)NCc1ccco1,0,0,0,0,0,0[1.9 µM]
CCNC(=O)c1ccc(C23CC4CC(CC(C4)C2)C3)o1,0,-,0,0,0[9.22 µM],0
COc1ccccc1N1CCN(/N=C/c2cc(OC)c(O)c(OC)c2)CC1,0,?,16µM,0,0,0[10 µM]
O=C(NC1CC(=O)c2sccc21)c1ccc(Cl)cc1Cl (stereo not drawn),0,-,0,0,0,0[10 µM]
Cc1nn(CCC(=O)NNC(=S)Nc2ccc([N+](=O)[O-])cc2)c(C)c1[N+](=O)[O-],?,-,4.47µM,?,0,-
CCOc1ccc(OCc2cccc(C(=O)N3CCCC3)c2)cc1,0,0,0,0,0,0[0.074 µM]
O=S(=O)(NCc1ccccc1)c1ccc(Br)c2nsnc12,0,-,-,?,0[9.22 µM],0[10 µM]
CCC(C)NC(=O)c1ccc2c(Cl)c3c(nc2c1)CCC3 (stereo not drawn),0,-,-,0,0[9.22 µM],0[10 µM]
CCOc1ccccc1NC=C1C(=O)OC(C)(C)OC1=O,0,0,2.2µM,0,0,0
C=CCN(c1ccc(C(=O)NC(C)C)cc1)S(C)(=O)=O,0,0,0,0,0,0
CCOC(=O)C1CCN(C2CC(=O)N(c3cccc(Cl)c3)C2=O)CC1 (stereo not drawn),0,0,20µM,0,0,0
Cc1ccc(Nc2nnc(C(C)(C)C)c(=O)n2N)cc1,0,0,0,0,0,0[10 µM]
COC(=O)C1=C(C)NC(=O)/C1=C\c1cc(C)n(-c2ccccc2F)c1C,0,-,16µM,?,?,0[10 µM]
N#CC(c1cccc(Cl)c1)c1ccc2c(C(F)(F)F)cc(C(F)(F)F)nc2n1 (stereo not drawn),0,0,?,0,0.89µM,0
COc1cc(/C=C/C(=O)O)cc(S(=O)(=O)Nc2ccc3nc(SC)sc3c2)c1OC,0,-,0,0,0,0
SMILES,CBFb RUNX1 block,HPGD block,ALDH1A1 block,JMJD2E inh,HTT aggregate,HTT cytoprotect
CC(C)(C)C(=O)Nc1ccc(C(=O)N/N=C/c2ccccc2OC(=O)c2ccccc2)cc1,0,0,0,0,11µM,0
CCOC(=O)c1ccc(-c2ccc(C3Nc4ccccc4C(=O)N3O)o2)cc1 (stereo not drawn),?,?,?,?,0,0[10 µM]
Cc1nc2ccc(NC(=O)c3cncc(Br)c3)cc2s1,0,-,-,0,0[9.22 µM],0[10 µM]
Cc1ccc(C(c2nnnn2CC2CCCO2)N2CCN(C(=O)c3ccco3)CC2)cc1 (stereo not drawn),0,0,15.8µM,0,0,0[10 µM]
CC1=C(Cl)C2=NS(=O)(=O)CCN2C=C1Cl,0,-,?,?,0.11µM,-
N#Cc1cc2cc3c(cc2nc1N1CCOCC1)OCO3,0,?,?,?,0,0[10 µM]
CN(C)S(=O)(=O)N(CC(=O)N1CCN(c2ccccc2)CC1)c1ccccc1,0,-,0,0,0[9.22 µM],0[10 µM]
O=C(NCc1ccccn1)c1ccccc1-c1ccccc1,0,-,0,0,?,0[10 µM]
S=C(NCc1cccnc1)Nc1ccc(Cl)c(Cl)c1,0,14µM,?,0,?,0[10 µM]
COc1cccc2cc(C(C)OC(=O)Nc3ccc(C)cc3)oc12 (stereo not drawn),0,-,0,0,0,0
CC(=O)N(C)Cc1ccc(C(=O)CCl)cc1,0,-,0.708µM,0,0,0
NNC(=O)c1ccc2c(c1)S(=O)(=O)NNC2=O,0,-,?,0,0,0
